Screening results deposited in PubChem BioAssay by The Scripps Research Institute Molecular Screening Center.
KLK7 zymogen act = activates the human kallikrein-7 zymogen | P49862 | purified proKLK7, EDANS-DABCYL substrate fluorescence; 100% is mature enzyme control, 0% vehicle | activation, % at 7 µM | 370,000 tested, 0.9% active | AID 652039;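 active = activation above the mean of all tested compounds plus 3 SD, computed per campaign excluding outliers beyond control limits, cut at about 13% in these data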
Target sequence (P49862 whole entry, looked up): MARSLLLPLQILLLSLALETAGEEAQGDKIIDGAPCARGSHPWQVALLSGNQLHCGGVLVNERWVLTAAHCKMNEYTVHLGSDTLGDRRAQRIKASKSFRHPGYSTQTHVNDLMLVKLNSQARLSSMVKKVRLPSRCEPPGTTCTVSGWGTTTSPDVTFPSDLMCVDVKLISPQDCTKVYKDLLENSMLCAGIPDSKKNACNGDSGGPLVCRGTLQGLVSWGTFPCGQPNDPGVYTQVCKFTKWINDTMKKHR
bovine MsrA act = activates bovine MsrA enzyme. purified bovine MsrA, absorbance read-out. activation, % at 10.6 µM. 360,000 tested, 0.3% active; in the data active = activation above about 7.5%;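 also: 0% = vehicle and 100% = reference activator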
SMARCA2 act = increases SMARCA2 function in MMTV reporter cells; MG213 cells, MMTV-luciferase reporter, dexamethasone, overnight; activation, % at 9.1 µM; 370,000 tested, 1% active; in the data active = activation above about 7.8%;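 also: 0% = vehicle wells and 100% = reference activator wells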
MsrA inh = inhibits bovine methionine sulfoxide reductase A | AID 651718 | purified bovine MsrA, absorbance read-out | 360,000 tested, 0.75% active | inhibition, % at 15.5 µM; in the data active = inhibition above about 4.5%;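 also: 0% = vehicle wells with enzyme and 100% = reference inhibitor wells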
proKLK7 act conf = confirmation of human kallikrein-7 zymogen activators | purified proKLK7, EDANS-DABCYL substrate fluorescence; scaled: vehicle 0, mature enzyme 100 | shares compounds with KLK7 zymogen act | activation, % at 7 µM | 3,200 tested, 68% active;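 active = activation, as change over the incubation, above the mean of all tested compounds plus 3 SD, cut at about 13% in these data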
EDANS interfere = fluorescence interference counter-screen for KLK7 activators. activation, % at 7 µM. 3,200 tested, 80% active. shares compounds with KLK7 zymogen act. EDANS-DABCYL substrate fluorescence interference, no enzyme, 4 h; solvent 0%, active enzyme control 100%;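 active = activation above the all-compound mean plus 3 SD, ignoring values outside control-based bounds, cut at about 4.8% in these data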;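 also: value is the 4 h activation minus the activation read at time zero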
K7 EDANS ctr = EDANS fluorescence interference in dose response, no enzyme | shares compounds with KLK7 zymogen act | EC50, µM | 250 tested, 20% active | AID 720493 | EDANS-DABCYL peptide fluorescence interference;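 active = compounds that raise the fluorescence signal in this interference counterscreen, with EC50 at or below 10 µM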;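 also: intact quenched peptide substrate alone read at 355 nm excitation and 520 nm emission; signal is fluorescence gain from T0 to T4 after four hours at room temperature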
* hit, by the source's call; i = inactive; · = no result shown. Shown are actives, neighbours in structure and some others; about 2.8% of the full set was active somewhere.

SMILES | KLK7 zymogen act | bovine MsrA act | SMARCA2 act | MsrA inh | proKLK7 act conf | EDANS interfere | others
CCOC(=O)c1ccccc1NC1CC(=O)N(c2ccccc2C)C1=O (stereo not given) | 193* | -4 | 4 | 0 | 169* | 161*
CN(C)c1cccc(N=C2C=C(N3CCOCC3)CC(C)(C)C2)c1 | 1 | -5 | -1 | 3 | · | ·
COc1ccc(-c2cn3cccnc3n2)cc1NC(=O)c1cc(OC)c(OC)c(OC)c1 | 5 | -8 | 0 | 4 | · | ·
Cc1c(C)c2cc(Cl)c(O)c(CN3CCCC(C)C3)c2oc1=O (stereo not given) | 42* | -3 | -1 | 1 | 69* | 73*
CCOc1ccc(/C(O)=C2/C(=O)C(=O)N(c3ccccn3)C2c2ccc(F)cc2)c(C)c1 (stereo not given) | 14* | -1 | -4 | 3 | 19* | 20*
Cc1cc(C)cc(Cn2c3ccc(NC(=O)NCc4ccccc4)cc3c(=O)n2C)c1 | -2 | 0 | -3 | -1 | · | ·
COCC(=O)Nc1nc(-c2ccc(-c3ccccc3)cc2)cs1 | 0 | -5 | 0 | 0 | · | ·
CC1CCN(C(=O)CN2c3cccc4cccc(c34)S2(=O)=O)CC1 | 18* | -2 | 0 | 0 | 9 | 7.1*
CCCN(CCC)CCNC(=O)CCC(=O)Nc1ccc2nc(N3CCOCC3)cc(C)c2c1 | 57* | -2 | -1 | 3 | 153* | 144*
Cc1c(C)c2c(OCC(=O)N3CCC[C@H]3C(=O)O)cc3c(c2oc1=O)CCC(C)(C)O3 | 71* | -2 | 1 | 3 | 71* | 70*
CN(C)c1ccc(C=C2C=C(c3ccccc3)OC2=O)cc1 | 1 | 3 | -2 | 0 | · | ·
CCOC(=O)c1nn(-c2ccc(C)cc2)cc1O | -2 | -5 | 5 | 1 | · | ·
CCCCN1C(=O)C(CC(=O)NC(c2ccccc2)c2ccccc2)CC(C(=O)N(C(C)C)C(C)C)=C1C (stereo not given) | 1 | -1 | -4 | 0 | · | ·
OCCCc1nc2n(n1)C(c1ccccc1)C=C(c1ccc(F)cc1)N2 (stereo not given) | 23* | -3 | -3 | 2 | 38* | 74*
COC(=O)c1ccccc1-c1ccc(/C=N/NC(N)=O)o1 | 0 | -8 | 1 | 2 | · | ·
Cc1cc(OCC(=O)N(C)C2CCCCC2)cc(C)c1Cl | 0 | -2 | 6 | 0 | · | ·
COc1cccc(N/C(SCc2cccc([N+](=O)[O-])c2)=C(/C#N)C(N)=O)c1 | 0 | -6 | 0 | 3 | · | ·
C=CCn1c(=NC(=O)c2ccc(S(=O)(=O)N3CCc4ccccc4C3)cc2)sc2cc(S(N)(=O)=O)ccc21 | 66* | -7 | -1 | 3 | 70* | -208 | K7 EDANS ctr=>69
O=C1c2cccc3cccc(c23)C(=O)N1c1ccccc1Cl | 46* | 0 | -1 | 1 | 26* | 22*
Oc1ccc(C[C@H]2CN([C@@H](Cc3ccc(O)cc3)CN3CCC[C@@H]3CN3C(=S)NC[C@@H]3Cc3ccccc3)C(=S)N2CC2CCCCCC2)cc1 | 0 | -4 | 1 | 0 | · | ·
CC1=CC(c2ccccc2)n2nc(N3C(=O)C4CC=CCC4C3=O)nc2N1 (stereo not given) | 113* | -5 | -3 | 0 | 211* | 191*
O=c1c2ccccc2[nH]c(=S)n1CC1CCCO1 (stereo not given) | 0 | -8 | 3 | 0 | · | ·
CCn1c(=O)c2cc(C(=O)NCCN(C)C)sc2c2ccccc21 | 35* | -10 | 2 | 2 | 0 | 6.0*
COc1ccc(NC2CCCN(C(=O)CSc3ccccn3)C2)cc1OC (stereo not given) | 1 | -2 | 0 | 0 | · | ·
COc1ccc(-c2csc(NC(=O)c3ccc(S(=O)(=O)N4CCc5ccccc5C4)cc3)n2)c(OC)c1 | 55* | -6 | -7 | 2 | 59* | 79*
CCN1CCN(c2cc(C)c3cc(NC(=S)N4CC(C)CC(C)C4)ccc3n2)CC1 (stereo not given) | 14* | -2 | 3 | -1 | 2 | 4
O=C(NCc1cccnc1)c1ccc2c(c1)N(Cc1ccccc1)CCS2 | -9 | -6 | 0 | 0 | · | ·
